Most compounds without a hit are left out; they make up all but 3.8% or so of the library.
tim10-1 inh = growth inhibitors of tim10-1 mutant yeast; S. cerevisiae tim10-1 ts strain growth, BacTiter-Glo, 24 h; inhibition, % at 20 µM; 2.2% of 330,000 active; AID 463190;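 active means inhibition of at least 40%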;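 further: mutant grown at 25 °C; 0% = DMSO wells with yeast and 100% = wells holding no yeast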
Beta2AR agonist = activates human beta-2 adrenergic receptor causing internalization. 0.43% of 340,000 active. AID 504454. response, % (concentration not given with the values). Am2.2-beta2AR cells, FAP receptor internalization, flow cytometry;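 active means response above a set limit, near 3 SD of response in nonfluorescent compounds, cut at about 42% in these data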
Target sequence (P07550 whole entry, looked up): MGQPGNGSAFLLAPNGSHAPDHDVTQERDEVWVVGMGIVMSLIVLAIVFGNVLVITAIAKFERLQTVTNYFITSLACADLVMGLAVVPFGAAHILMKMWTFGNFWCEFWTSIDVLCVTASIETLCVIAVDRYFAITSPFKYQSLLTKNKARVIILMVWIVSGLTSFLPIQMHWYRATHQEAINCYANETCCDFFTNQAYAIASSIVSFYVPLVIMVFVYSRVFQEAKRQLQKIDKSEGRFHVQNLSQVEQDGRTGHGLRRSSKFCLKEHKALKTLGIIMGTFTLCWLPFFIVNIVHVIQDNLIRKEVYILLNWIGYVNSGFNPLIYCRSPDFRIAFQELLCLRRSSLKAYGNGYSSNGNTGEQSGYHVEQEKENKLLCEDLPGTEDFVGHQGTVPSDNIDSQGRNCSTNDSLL
PfHsp90 set2 = reduces growth (ATP signal) of yeast expressing P. falciparum Hsp90; inhibition, % at 9.4 µM; S. cerevisiae expressing PfHsp90, BacTiter-Glo ATP, 48 h; yeast lacking PDR1 and PDR3 efflux regulators; AID 504621; 0.32% of 310,000 active;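 active means every replicate shows inhibition above about 80%, whatever the replicate mean, limit read from the data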;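 further: 0% = DMSO neutral controls and 100% = 20 µM radicicol positive controls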
TIM10 inh = growth inhibitors of TIM10 yeast strain. S. cerevisiae TIM10 strain growth, BacTiter-Glo luminescence, 24 h. 1.4% of 330,000 active. inhibition, % at 10 µM;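 active means inhibition of 40% or more at the single tested concentration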;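 further: wild-type TIM10 isogenic control strain grown at permissive 25 °C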
tim23-1 inh = tim23-1 yeast growth inhibition; S. cerevisiae tim23-1 growth, BacTiter-Glo luminescence, 24 h; inhibition, % at 20 µM; 1.3% of 330,000 active; AID 463212;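 active means growth inhibition of the mutant yeast at or above 50%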;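 further: temperature-sensitive mutant grown at 25 °C; plate controls were DMSO-treated mutant yeast for no effect and medium wells lacking yeast for full effect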
B2AR ag CP1 = activates human beta-2 adrenergic receptor; shares compounds with Beta2AR agonist; percent response (surface receptor), % at 10 µM; Am2.2-beta2AR cells, FAP surface receptor, flow cytometry; hits give low values; AID 540358; 25% of 1,100 active;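 active means surface receptor percent response at or below 58%, roughly 3 SD from nonfluorescent compounds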
B2AR FAP counter = flagged in Am2.2 fluorescence counterscreen for beta-2AR agonists; calls only at 10 µM; 1,100 tested, under 10 active; shares compounds with Beta2AR agonist; Am2.2 cells, FAP fluorogen flow cytometry; hits give low values;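 active means percent response below a set limit in fluorescence channel 1 and below 50% in channel 8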
Active calls of the source: *; i = inactive; nt = no result given.

SMILES | tim10-1 inh | Beta2AR agonist | PfHsp90 set2 | TIM10 inh | tim23-1 inh | B2AR ag CP1 | B2AR FAP counter
CCn1nc(NS(=O)(=O)c2ccc(F)cc2)c2cc3cccc(C)c3nc21 | 29 | 7 | -36 | 1 | 25 | 114 | i
Cc1ccc(C)c(NC(=S)c2ccccn2)c1 | 33 | -2 | 16 | 35 | 30 | 114 | i
CCCCc1ccc(NC(=O)CSc2nc(=O)n(CCN(C)C)c3c2CCC3)cc1 | 3 | 11 | -1 | 3 | 3 | nt | nt
CC(C)Oc1ccc(/C=N/NC(N)=S)cc1 | 9 | -5 | -1 | 10 | 49 | 92 | i
Cc1cc(C)nc(NS(=O)(=O)c2ccc(NC(=O)COc3ccccc3)cc2)n1 | 8 | 118* | nt | -5 | 13 | 122 | i
Cc1cc(-c2ccccc2)nc(SCC(=O)N2CCCC2)n1 | 7 | -19 | 15 | -4 | 9 | 115 | i
Cc1nc(NC(=O)C2CC2)sc1C(=O)Nc1ccccc1 | -2 | -8 | -1 | -2 | 16 | nt | nt
CC(CCc1ccc(O)cc1)NCCc1ccc(O)c(O)c1 (centres undefined) | 2 | 2 | -6 | -4 | -4 | 86 | i
Nc1nc(-c2cc(O)ccc2[N+](=O)[O-])cc(-c2ccccc2)c1[N+](=O)[O-] | -12 | 23 | -13 | -24 | -3 | nt | nt
O=C(CCCCCn1c(=O)[nH]c2ccsc2c1=O)NCc1ccc2c(c1)OCO2 | 9 | 113* | nt | 0 | 2 | 26* | i
COC(=O)C1(Cc2cc(-c3ccc([N+](=O)[O-])cc3)no2)CCN(C(=O)OC(C)(C)C)CC1 | 26 | 0 | 15 | 14 | 38 | nt | nt
COc1ccc(CCNC(=O)Cc2cccc(C(F)(F)F)c2)cc1OC | -13 | 83* | 1 | 1 | 9 | 102 | i
CC(=O)c1ccc(S(=O)(=O)NCC(=O)Nc2nc3ccccc3[nH]2)cc1 | 3 | 15 | 24 | 0 | 15 | nt | nt
Cc1cc(NC(=O)CCN2CCC(C)CC2)ccc1Br | -4 | 19 | 0 | -4 | 8 | nt | nt
CC(Sc1ncnc2sc(-c3ccccc3)cc12)C(=O)NCC1CCCO1 (centres undefined) | 16 | 2 | -3 | -9 | 30 | nt | nt
CC1=NN(C(N)=S)C(=O)C1N=Nc1ccccc1 (centres undefined) | -27 | -1 | 8 | -3 | -9 | 108 | i
CCOC(=O)c1cn(Cc2ccc(Br)cc2)nn1 | 25 | 10 | nt | 6 | 16 | nt | nt
CCOc1ccc(NC(=O)COc2ccc(S(=O)(=O)N3CCOCC3)cc2)cc1 | 12 | -4 | nt | 4 | 4 | 51* | i
CCOC(=O)c1c(-c2ccccc2)oc2ccc(O)c(CN3CCCC3)c12 | 39 | 95* | -13 | 24 | 25 | 106 | i
COc1ccc(C(C)=O)cc1COc1ccc(Cl)cc1Cl | 19 | 50* | 0 | 27 | 15 | 56* | i
CCO/C(=C/c1sc2ccc(OC)cc2[n+]1CCCS(=O)(=O)[O-])CC | 1 | -12 | nt | -5 | 9 | nt | nt
CCCCc1ccc(NC(=O)CSc2nc(=O)n(CCN(CC)CC)c3c2CCCC3)cc1 | 2 | 43* | 17 | 1 | 9 | 103 | i
O=C(CN(c1ccccc1F)S(=O)(=O)c1ccccc1)NC1CCCCCC1 | 26 | 53* | 23 | 22 | 38 | 107 | i
CC1CN(S(=O)(=O)c2cccc(C(=O)NCC(c3cccs3)N3CCOCC3)c2)CC(C)O1 (centres undefined) | nt | -4 | -8 | nt | nt | nt | nt
O=C(COc1ccc(S(=O)(=O)N2CCOCC2)cc1)Nc1ccc2c(c1)OCCO2 | 10 | 5 | -19 | 5 | 5 | 85 | i
SMILES | tim10-1 inh | Beta2AR agonist | PfHsp90 set2 | TIM10 inh | tim23-1 inh | B2AR ag CP1 | B2AR FAP counter
CC(C)CC(=O)Nc1cccc(NC(=O)c2ccccc2Cl)c1 | 5 | 4 | -17 | -3 | 25 | nt | nt
COc1ccccc1CNC(=O)CNC(=O)[C@@H]1Cc2ccccc2CN1 | 10 | 1 | -6 | 6 | 9 | nt | nt
COc1ccc(C(=O)NCCn2ccc3ccccc32)cc1OC | -3 | 45* | 1 | -2 | 7 | 97 | i
NC(=O)CSc1nnc(-c2cccs2)n1Cc1ccco1 | 4 | -4 | 18 | 15 | 12 | nt | nt
CC(C)(C)CC(=O)NC(=S)NCCc1ccccc1 | 37 | -4 | -23 | 29 | 38 | nt | nt
NC(=S)N=Nc1c(O)n(Cc2ccc(F)cc2)c2ccccc12 | 29 | -3 | -6 | -10 | -35 | 102 | i
Cn1c(CS(=O)Cc2c(Cl)cccc2Cl)nnc1SCc1c(Cl)cccc1Cl (centres undefined) | 32 | -9 | -3 | 35 | 39 | nt | nt
O=C(CCn1c(=O)[nH]c2ccsc2c1=O)NCc1ccc(F)cc1 | 5 | -7 | -2 | -1 | -1 | 95 | i
CC(=O)N1c2ccccc2C(C)(c2ccccc2)CC1(C)C (centres undefined) | 34 | 54* | 37 | 28 | 36 | 45* | i
CCn1nc(NS(=O)(=O)c2ccccc2)c2cc3cccc(C)c3nc21 | 24 | 5 | nt | -7 | 11 | nt | i
Cc1cc(C)cc(-n2c(C)cc(C(=S)N3CCOCC3)c2C)c1 | 24 | -16 | 1 | 37 | 31 | nt | nt
Cc1cc(C)n2nc(C(=O)Nc3ccc(S(=O)(=O)N4CCCC4)cc3)nc2n1 | -4 | 46* | -31 | -4 | 13 | 98 | i
COc1ccc(C(=O)NCCCN2CCN(CCCNC(=O)c3ccc(OC)c(OC)c3)CC2)cc1OC | -11 | 1 | -12 | -2 | -5 | 100 | i
COC(=O)/C(N=Nc1cccc(C(F)(F)F)c1)=C(\C)O | 26 | -3 | -19 | 8 | 15 | nt | nt
Cc1c(-c2ccccc2)c(=O)oc2ccc(O)cc12 | 19 | -4 | -19 | -26 | 21 | nt | nt
CCC(C)Sc1cc(-c2nc3ccccn3c2NC2CCCCC2)ccc1OC (centres undefined) | 40 | 12 | 14 | 2 | 3 | nt | nt
NC(=S)n1[nH]c(-c2ccc([N+](=O)[O-])cc2)c(N=Nc2ccc(Cl)cc2)c1=O | nt | 2 | 3 | nt | nt | 103 | i
O=[N+]([O-])c1ccc(O)c(-c2cc(C(F)(F)F)nc(-c3ccccc3)n2)c1 | 10 | 48* | 14 | 21 | 1 | 81 | i
COc1cc(C(C)=O)ccc1OCC(O)Cn1nc(C)c(Br)c1C (centres undefined) | 12 | 5 | -7 | 9 | 10 | nt | nt
N#Cc1ccccc1S(=O)(=O)N1CCN(C(=O)CCNS(=O)(=O)c2ccc(Cl)cc2)CC1 | nt | 4 | 2 | nt | nt | nt | nt
COc1ccc(C(C)NCCC(c2ccc(OC(C)C)cc2)c2ccccc2OC)cc1 (centres undefined) | 26 | 23 | 8 | 25 | 23 | 96 | i

Bioassay records from PubChem.
